Hits are enriched below; roughly 1.1% of the tested compounds scored in any of these assays.
INS promoter inh: TRM-6 insulin promoter activity inhibition; TRM-6 cells (human fetal islet line), insulin promoter-eGFP reporter, imaging; reporter expression induced with tamoxifen; inhibition, % at 2 µM; 0.9% of 130,000 active; AID 1273;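 active = inhibition above the mean plus 3 SD, with well images judged a real hit on visual review, cut at about 60% in these data, passing the limit was not always enough; inconclusive = inhibition over the cutoff but images rejected on review; inactive = inhibition not above the cutoff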
Ins promoter up: MIN6 insulin promoter up-regulation; z-score at 5 µM; 0.3% of 190,000 active; AID 1625; MIN6 insulin promoter-GFP reporter, high-content imaging; active compounds read high;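 active = z-score above 3 at 5 µM with at least 500 cells counted in the well; inconclusive = wells under 500 cells, flagged as cytotoxic or low count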
HSV replic up: HSV replication enhancement. HSV replication augmentation in cells, fold increase. maximum fold increase. 0.005% of 220,000 active. AID 1956; in the data active = maximum fold increase above about 1.5; inconclusive = no clear call, values can overlap the other calls; tested in PC3 cells
HMGR II inh: blocks class II HMG-CoA reductase of Enterococcus faecalis; purified E. faecalis HMGR, NADPH absorbance 340 nm kinetic; inhibition, % at 10 µM; 0.41% of 190,000 active; AID 1066;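 active = inhibition above a set limit, the median over all tested compounds plus 3 SD, cut at about 9.5% in these data; inconclusive = no clear call, values can overlap the other calls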;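 also: enzyme runs in reverse so mevalonate oxidation gives rising NADPH absorbance; 0% = complete reaction with DMSO and 100% = background rate lacking mevalonate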
* = called active by the depositor; i = inactive; u = inconclusive; x = no result shown.

SMILES	INS promoter inh	Ins promoter up	HSV replic up	HMGR II inh
CCN1C(=O)/C(=C/N2CCc3ccccc3C2)SC1=S	x	0.33	i	x
O=C(COc1ccc2ccccc2c1)N1CCN(C(=O)c2ccco2)CC1	x	-0.03	i	10*
CC(C)C(C)NC(=O)COc1ccc(S(=O)(=O)N2CCOCC2)cc1Cl (centres undefined)	x	0.9	i	-6
COc1ccc(Cn2c(C)c(C)c(C#N)c2NC(=O)Nc2ccc(Cl)cc2)cc1	-19	1.6	i	11*
CCSC1=C(C#N)C(c2ccc(C)o2)CC(=O)N1 (centres undefined)	x	-0.07	i	x
CC12CCC(C(=O)N(CSC(=S)N/N=C\c3ccccc3O)C1=O)C2(C)C (centres undefined)	70	x	i	9.9*
Clc1ccc2nc(N3CCCCC3)[nH]c2c1	87*	x	i	-3
N=c1c2c(-c3ccccc3)c(-c3ccccc3)n(Cc3ccco3)c2ncn1CCCN1CCOCC1	x	-1.2	i	11*
Cc1ccc(NC(=O)C2CC(=O)n3c(nc4ccccc43)N2)cc1Cl (centres undefined)	73*	-0.43	i	-2
C=CCNc1ncnc2c1[nH]c1ccccc12	56	-2.7	i	-6
CCCCc1ccc(NC(=S)N2CCCC(C)C2)cc1 (centres undefined)	-29	-0.59	i	2
O=C(NC(=S)Nc1nc2c(ccc3ccccc32)s1)c1cccs1	8	0.27	i	2
CSc1nc2cc(F)c(F)cc2n1C	86*	0.6	i	0
COc1cc(NC(=O)c2cc3nc(-c4ccccc4)cc(-c4ccccc4)n3n2)cc(OC)c1OC	x	-0.82	i	17*
COc1ccc(NC(C)=O)cc1C	71*	-0.29	i	-7
Cc1sc2ncnc(OCC(=O)N3CC(=O)Nc4ccccc43)c2c1C	19	0.66	i	-6
O=C(O)COc1ccccc1/C=N/NC(=O)CSc1nnc(SCc2ccccc2)s1	x	-0.69	i	x
S=C(c1ccc2c(c1)OCO2)N1CCOCC1	x	0.45	i	x
CC1=C(n2nnc([N+](=O)[O-])n2)C(c2cccnc2)C(C#N)=C(N)O1 (centres undefined)	-38	-0.68	i	1
CC1CCc2c(sc3nn[nH]c(=O)c23)C1 (centres undefined)	20	4.2*	i	1
CCOc1cccc2c1OC(c1cc(OC)c(OC)c(OC)c1)N1N=C(c3ccc(C)o3)CC21 (centres undefined)	13	-0.13	i	-8
c1nc(NC2CCCCCC2)c2[nH]cnc2n1	70*	0.49	i	-5
Nc1c2c(nc3ccc(Br)cc13)N(Cc1ccccc1)CC2	69*	x	i	-5
Cc1cc(C)n(-c2nc(-c3ccccc3)cs2)n1	x	-0.19	i	-3
O=C(CNCc1ccco1)Nc1ccc(N2CCCCCC2)cc1	x	-0.78	i	11*
SMILES	INS promoter inh	Ins promoter up	HSV replic up	HMGR II inh
CN(Cc1ccc(O)cc1)C1CCCCC1	92*	-0.92	i	-1
Nc1nc(N)c2ncc(C(=O)CCc3ccccc3)nc2n1	x	1.4	i	1
COc1ccc(OC)c2[nH]c(=O)c(CCNC(=O)c3ccc(Br)o3)cc12	86*	-1.1	i	-1
COc1ccc2c(C)cc(SCC(=O)N(C)C3CCS(=O)(=O)C3)nc2c1 (centres undefined)	x	x	i	-2
Cc1ccccc1C(=O)N1CCc2ccccc2C1	-26	4*	x	7
Cc1ccc(-c2cc(C(=O)O)n(-c3ccc(S(N)(=O)=O)cc3)n2)cc1	x	1.2	i	16*
COc1cc(/C=C(\C#N)C(=O)c2c[nH]c3ccccc23)cc(OC)c1O	27	0.55	u	-1
Cc1ccc(NCc2cccnc2)c(Br)c1	67*	0.37	i	-5
CC(C)(C)c1ccc(S(=O)(=O)N2CCSC2)cc1	50	-0.28	i	-3
COC(=O)CC1C(=O)NCCN1C(=O)CSc1nnnn1-c1ccc(OC)cc1 (centres undefined)	-25	0.34	i	-4
COc1ccccc1C(=O)N=c1sc2c(C)ccc(OC)c2n1C	x	0.24	i	x
Cc1ccc(/C=N/NC(=O)Cn2nnc(N)n2)o1	x	-0.17	i	x
Cc1ccc(NC(=O)Cn2cccc2)cc1Cl	-121	0.16	i	1
Nc1nc[nH]c(=O)c1N=Cc1ccccc1	x	-0.54	i	x
COC(=O)C1=C(C)NC(C)=C(C(=O)OC)C1C1CC=CCC1 (centres undefined)	x	-0.02	i	15*
COc1ccc(-c2cn3ccc4ccccc4c3n2)cc1	77*	0.68	i	-5
CCCN1C(=O)/C(=C/c2ccc(N3CCCC3)c(C)c2)NC1=S	-92	x	u	-2
COc1cc(-c2nc(CN(C)C(C)c3ccncn3)c(C)o2)ccc1F (centres undefined)	x	0.83	i	0
COc1cc(/C=N/NC(=O)COc2c(C)cc([N+](=O)[O-])cc2C)ccc1OC(=O)c1ccccc1	0	-0.37	i	11*
NS(=O)(=O)c1cccc2cccnc12	-55	5.5*	i	1
CC1=CC(=O)C=C(C)C1=NOc1ccc([N+](=O)[O-])cc1	100*	0.07	i	-6
COc1cc(NC(=O)c2ccccc2-c2ccccc2)cc(OC)c1OC	x	-0.08	i	-3
Cc1cccc(/C=N/NC(=O)Cn2nnnc2N)n1	x	-0.2	i	x
O=C(OCc1ccc([N+](=O)[O-])cc1)C1CC(=O)N(c2ccccc2)C1 (centres undefined)	79*	0.1	i	-6
CC(C)c1cc(C(=O)Nc2ccc3c(c2)OCO3)no1	80*	0.31	i	-5
SMILES	INS promoter inh	Ins promoter up	HSV replic up	HMGR II inh
Cc1cccc(NCC(=O)N/N=C\c2c[nH]c3ccccc23)c1	10	x	i	-3
O=C(NCc1ccc(F)cc1)C(Cc1ccccc1)n1cccc1 (centres undefined)	x	x	i	x
COC(=O)c1ccc(COc2ccc3c(C)c(C)c(=O)oc3c2)o1	x	3.5*	i	-11
c1ccc2[nH]c3cc4ncnc4cc3nc2c1	-71	-0.78	i	-2
Cc1cc(C)c(C(=O)O)c(CC(C)(C)C(=O)O)c1	x	3.1*	i	x
N/C(=N\OC(=O)CN1C(=O)c2ccccc2C1=O)c1ccc(Br)cc1	x	-0.99	i	13*
O=C(CNC(=O)c1ccc(S(=O)(=O)N2CCCC2)cc1)N/N=C/c1ccccc1	7	-0.12	i	4
O=C(Nc1ccc2c(c1)C(=O)N(c1ccccc1)C2=O)C1CCCO1 (centres undefined)	-81	x	i	12*
C=CCn1c(=NC(=O)c2cc(-c3cccs3)nc3ccccc23)sc2cc(S(N)(=O)=O)ccc21	-32	9*	i	-6
COC(=O)c1c(-c2ccc(C(C)(C)C)cc2)csc1NC(=O)C1C2CCC(O2)C1C(=O)O (centres undefined)	35	-0.02	i	-2
Cc1ccccc1Nc1nc(N)nc(CN2CCN(Cc3ccc4c(c3)OCO4)CC2)n1	x	-0.33	i	17*
COc1ccc(NC(=O)C(NC(C)=O)C(=O)NCc2ccccc2OC)cc1 (centres undefined)	19	0.2	i	-4
COc1cc(/C=N/NC(=O)c2ccccc2)ccc1O	x	-0.59	i	5
O=C(c1ccc(Cl)nc1)N1CCc2ccccc2C1	17	-0.08	i	-2
CC(C)OC(=O)c1c(NC(=O)CCC(=O)O)sc2c1CCCCC2	67*	-0.59	i	-2
